From ChEMBL document CHEMBL2218924, “A broad activity screen in support of a chemogenomic map for kinase signalling research and drug discovery” (Biochem J, 2013)

Columns and labels:
[1] = biological target: Protein kinase C eta type (Homo sapiens) (UniProt P24723); details: at 1 µM
[2] = biological target: Protein kinase C eta type (Homo sapiens) (UniProt P24723); details: at 10 µM
[3] = biological target: Protein kinase C theta type (Homo sapiens) (UniProt Q04759); details: at 1 µM
[4] = biological target: Protein kinase C theta type (Homo sapiens) (UniProt Q04759); details: at 10 µM
[5] = biological target: T1, Protein kinase C iota type (Homo sapiens) (UniProt P41743); details: at 1 µM
T1 sequence (whole entry): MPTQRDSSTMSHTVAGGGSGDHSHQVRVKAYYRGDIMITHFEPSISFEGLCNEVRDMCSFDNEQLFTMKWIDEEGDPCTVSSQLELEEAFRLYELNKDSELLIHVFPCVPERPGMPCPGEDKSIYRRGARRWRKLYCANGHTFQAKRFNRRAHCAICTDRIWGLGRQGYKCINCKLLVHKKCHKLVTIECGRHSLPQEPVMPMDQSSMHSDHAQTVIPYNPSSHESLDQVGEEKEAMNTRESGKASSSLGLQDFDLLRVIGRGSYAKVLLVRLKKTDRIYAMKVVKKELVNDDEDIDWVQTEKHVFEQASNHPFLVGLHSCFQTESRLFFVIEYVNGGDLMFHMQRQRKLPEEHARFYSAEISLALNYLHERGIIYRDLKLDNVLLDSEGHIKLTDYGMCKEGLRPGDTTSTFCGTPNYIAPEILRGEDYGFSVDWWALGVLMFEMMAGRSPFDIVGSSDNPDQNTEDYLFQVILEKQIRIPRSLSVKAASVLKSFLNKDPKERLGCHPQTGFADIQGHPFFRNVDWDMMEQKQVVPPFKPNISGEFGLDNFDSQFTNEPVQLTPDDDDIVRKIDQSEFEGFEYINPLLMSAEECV

[6] = biological target: T1, Protein kinase C iota type (Homo sapiens); details: at 10 µM
[7] = biological target: T2, Serine/threonine-protein kinase D1 (Homo sapiens) (UniProt Q15139); details: at 1 µM
T2 sequence (whole entry): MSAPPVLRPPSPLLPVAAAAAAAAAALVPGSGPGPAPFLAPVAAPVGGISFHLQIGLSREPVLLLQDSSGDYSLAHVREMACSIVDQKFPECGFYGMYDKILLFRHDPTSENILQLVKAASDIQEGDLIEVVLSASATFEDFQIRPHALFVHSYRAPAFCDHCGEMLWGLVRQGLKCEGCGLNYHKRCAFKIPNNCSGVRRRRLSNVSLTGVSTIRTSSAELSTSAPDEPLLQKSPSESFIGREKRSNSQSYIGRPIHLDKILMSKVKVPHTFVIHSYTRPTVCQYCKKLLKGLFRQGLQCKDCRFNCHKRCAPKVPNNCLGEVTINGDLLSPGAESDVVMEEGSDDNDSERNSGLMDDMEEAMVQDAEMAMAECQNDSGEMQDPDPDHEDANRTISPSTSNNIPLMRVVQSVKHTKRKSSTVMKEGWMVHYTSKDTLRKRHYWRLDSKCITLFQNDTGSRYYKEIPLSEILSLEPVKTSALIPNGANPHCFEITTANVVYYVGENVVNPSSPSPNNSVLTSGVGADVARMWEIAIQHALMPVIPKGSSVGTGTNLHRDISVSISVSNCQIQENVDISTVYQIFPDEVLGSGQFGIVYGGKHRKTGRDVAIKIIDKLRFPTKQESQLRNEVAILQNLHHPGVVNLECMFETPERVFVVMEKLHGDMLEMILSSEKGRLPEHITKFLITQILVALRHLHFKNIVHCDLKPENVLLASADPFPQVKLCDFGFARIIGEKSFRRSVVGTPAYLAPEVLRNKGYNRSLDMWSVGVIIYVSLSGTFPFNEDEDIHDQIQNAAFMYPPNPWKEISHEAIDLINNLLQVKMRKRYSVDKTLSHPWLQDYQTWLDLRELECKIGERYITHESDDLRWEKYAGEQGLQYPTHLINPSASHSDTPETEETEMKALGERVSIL

[8] = biological target: T2, Serine/threonine-protein kinase D1 (Homo sapiens); details: at 10 µM
[9] = biological target: T3, Serine/threonine-protein kinase D2 (Homo sapiens) (UniProt Q9BZL6); details: at 1 µM
T3 sequence (whole entry): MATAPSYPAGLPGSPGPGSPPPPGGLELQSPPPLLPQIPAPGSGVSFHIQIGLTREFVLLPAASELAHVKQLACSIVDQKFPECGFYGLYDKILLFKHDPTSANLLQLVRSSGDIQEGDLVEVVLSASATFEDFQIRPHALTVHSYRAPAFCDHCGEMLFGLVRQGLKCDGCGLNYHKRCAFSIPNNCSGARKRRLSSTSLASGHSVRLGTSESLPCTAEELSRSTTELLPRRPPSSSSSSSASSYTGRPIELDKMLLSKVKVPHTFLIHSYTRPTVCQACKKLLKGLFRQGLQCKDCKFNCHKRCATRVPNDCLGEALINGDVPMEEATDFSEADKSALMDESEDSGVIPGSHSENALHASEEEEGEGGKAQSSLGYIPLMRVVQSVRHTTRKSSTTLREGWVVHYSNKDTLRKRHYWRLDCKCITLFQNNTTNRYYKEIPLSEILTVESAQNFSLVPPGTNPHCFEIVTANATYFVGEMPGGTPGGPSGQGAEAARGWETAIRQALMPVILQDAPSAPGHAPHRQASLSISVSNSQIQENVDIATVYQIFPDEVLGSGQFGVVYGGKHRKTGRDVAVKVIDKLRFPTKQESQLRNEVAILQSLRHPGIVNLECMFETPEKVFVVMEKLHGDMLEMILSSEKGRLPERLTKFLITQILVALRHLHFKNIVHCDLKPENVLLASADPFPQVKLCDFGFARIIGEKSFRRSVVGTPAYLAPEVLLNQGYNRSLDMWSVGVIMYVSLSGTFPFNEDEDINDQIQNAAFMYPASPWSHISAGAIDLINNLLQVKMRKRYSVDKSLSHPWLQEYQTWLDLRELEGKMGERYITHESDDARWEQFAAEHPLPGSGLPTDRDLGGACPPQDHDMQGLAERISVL

[10] = biological target: T3, Serine/threonine-protein kinase D2 (Homo sapiens); details: at 10 µM
[11] = biological target: T4, cGMP-dependent protein kinase 1 (Homo sapiens) (UniProt Q13976); details: at 1 µM
T4 sequence (whole entry): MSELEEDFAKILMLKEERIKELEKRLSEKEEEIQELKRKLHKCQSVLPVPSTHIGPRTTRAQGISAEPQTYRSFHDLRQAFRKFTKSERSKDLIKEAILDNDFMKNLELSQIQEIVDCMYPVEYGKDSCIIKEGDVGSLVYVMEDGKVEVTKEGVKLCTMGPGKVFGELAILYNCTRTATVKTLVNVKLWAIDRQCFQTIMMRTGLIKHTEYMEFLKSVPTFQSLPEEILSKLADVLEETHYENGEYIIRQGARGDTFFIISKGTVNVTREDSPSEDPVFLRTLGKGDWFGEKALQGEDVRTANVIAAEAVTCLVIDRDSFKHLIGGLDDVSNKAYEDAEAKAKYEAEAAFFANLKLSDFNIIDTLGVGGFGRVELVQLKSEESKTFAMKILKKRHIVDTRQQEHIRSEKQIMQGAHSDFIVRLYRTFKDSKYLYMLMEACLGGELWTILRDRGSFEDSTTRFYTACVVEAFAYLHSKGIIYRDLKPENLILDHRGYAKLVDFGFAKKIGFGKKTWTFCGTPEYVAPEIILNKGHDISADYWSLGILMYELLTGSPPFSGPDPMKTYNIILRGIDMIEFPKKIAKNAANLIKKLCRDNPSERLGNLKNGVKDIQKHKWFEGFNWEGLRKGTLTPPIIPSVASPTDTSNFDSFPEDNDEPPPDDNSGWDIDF

[12] = biological target: T4, cGMP-dependent protein kinase 1 (Homo sapiens); details: at 10 µM
[13] = biological target: T4, cGMP-dependent protein kinase 1 (Homo sapiens); details: at 1 µM; remark: listed apart in the source
[14] = biological target: T4, cGMP-dependent protein kinase 1 (Homo sapiens); details: at 10 µM; remark: listed apart in the source
[15] = biological target: T5, MAP kinase-activated protein kinase 5 (Homo sapiens) (UniProt Q8IW41); details: at 1 µM
T5 sequence (whole entry): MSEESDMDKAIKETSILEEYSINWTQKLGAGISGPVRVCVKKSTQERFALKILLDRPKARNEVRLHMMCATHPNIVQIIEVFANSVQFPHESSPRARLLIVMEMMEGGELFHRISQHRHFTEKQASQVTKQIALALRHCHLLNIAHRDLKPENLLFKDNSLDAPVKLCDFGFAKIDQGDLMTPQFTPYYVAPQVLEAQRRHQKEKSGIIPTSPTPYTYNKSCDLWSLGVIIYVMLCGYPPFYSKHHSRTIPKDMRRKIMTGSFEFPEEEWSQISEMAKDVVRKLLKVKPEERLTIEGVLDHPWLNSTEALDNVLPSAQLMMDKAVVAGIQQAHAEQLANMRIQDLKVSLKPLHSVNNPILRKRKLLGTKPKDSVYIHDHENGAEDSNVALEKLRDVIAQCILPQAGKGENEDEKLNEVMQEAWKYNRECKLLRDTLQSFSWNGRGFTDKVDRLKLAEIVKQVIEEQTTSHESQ

[16] = biological target: T5, MAP kinase-activated protein kinase 5 (Homo sapiens); details: at 10 µM
[17] = biological target: Serine/threonine-protein kinase N2 (Homo sapiens) (UniProt Q16513); details: at 1 µM
[18] = biological target: Serine/threonine-protein kinase N2 (Homo sapiens) (UniProt Q16513); details: at 10 µM
[19] = biological target: Tyrosine-protein kinase FRK (Homo sapiens) (UniProt P42685); details: at 1 µM
[20] = biological target: Tyrosine-protein kinase FRK (Homo sapiens) (UniProt P42685); details: at 10 µM

Chain of Protein kinase C theta type (Homo sapiens) (Q04759 whole entry, looked up): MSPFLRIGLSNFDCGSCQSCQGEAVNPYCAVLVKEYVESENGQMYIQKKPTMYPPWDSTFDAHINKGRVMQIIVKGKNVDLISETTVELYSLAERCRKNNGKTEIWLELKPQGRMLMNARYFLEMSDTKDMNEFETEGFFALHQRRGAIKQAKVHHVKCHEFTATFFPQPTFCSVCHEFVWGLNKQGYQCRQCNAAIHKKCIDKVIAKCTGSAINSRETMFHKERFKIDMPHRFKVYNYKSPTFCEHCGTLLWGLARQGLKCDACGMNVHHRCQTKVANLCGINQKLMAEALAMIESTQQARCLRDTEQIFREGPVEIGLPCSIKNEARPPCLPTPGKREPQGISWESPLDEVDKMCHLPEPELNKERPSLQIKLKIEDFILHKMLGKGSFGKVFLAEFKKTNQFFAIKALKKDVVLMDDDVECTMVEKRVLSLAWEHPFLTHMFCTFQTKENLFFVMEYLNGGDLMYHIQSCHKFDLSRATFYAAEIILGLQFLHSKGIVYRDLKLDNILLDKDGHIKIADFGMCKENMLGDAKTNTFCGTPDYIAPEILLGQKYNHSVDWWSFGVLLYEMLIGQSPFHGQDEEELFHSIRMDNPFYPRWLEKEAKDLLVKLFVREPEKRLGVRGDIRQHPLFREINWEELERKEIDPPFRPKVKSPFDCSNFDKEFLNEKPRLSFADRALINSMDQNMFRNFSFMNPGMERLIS
Chain of Protein kinase C eta type (Homo sapiens) (P24723 whole entry): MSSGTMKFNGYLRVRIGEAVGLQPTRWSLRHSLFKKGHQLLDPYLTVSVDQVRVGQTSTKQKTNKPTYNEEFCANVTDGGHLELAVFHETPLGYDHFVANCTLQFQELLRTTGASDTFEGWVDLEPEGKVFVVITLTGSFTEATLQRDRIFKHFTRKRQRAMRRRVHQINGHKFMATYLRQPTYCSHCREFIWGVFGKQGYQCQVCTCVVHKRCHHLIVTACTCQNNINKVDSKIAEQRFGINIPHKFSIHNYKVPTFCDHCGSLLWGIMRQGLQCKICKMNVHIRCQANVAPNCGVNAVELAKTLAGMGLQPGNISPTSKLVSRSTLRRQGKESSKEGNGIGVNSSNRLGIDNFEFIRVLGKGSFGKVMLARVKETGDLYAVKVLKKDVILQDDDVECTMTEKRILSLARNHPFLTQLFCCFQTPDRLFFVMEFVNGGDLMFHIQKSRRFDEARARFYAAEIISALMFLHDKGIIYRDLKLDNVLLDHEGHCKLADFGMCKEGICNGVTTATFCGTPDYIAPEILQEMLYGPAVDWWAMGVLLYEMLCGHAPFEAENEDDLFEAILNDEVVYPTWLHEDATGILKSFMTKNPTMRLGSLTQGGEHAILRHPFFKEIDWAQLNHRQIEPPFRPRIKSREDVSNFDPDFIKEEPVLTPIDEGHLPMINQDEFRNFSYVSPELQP
Chain of Serine/threonine-protein kinase N2 (Homo sapiens) (Q16513 whole entry, looked up): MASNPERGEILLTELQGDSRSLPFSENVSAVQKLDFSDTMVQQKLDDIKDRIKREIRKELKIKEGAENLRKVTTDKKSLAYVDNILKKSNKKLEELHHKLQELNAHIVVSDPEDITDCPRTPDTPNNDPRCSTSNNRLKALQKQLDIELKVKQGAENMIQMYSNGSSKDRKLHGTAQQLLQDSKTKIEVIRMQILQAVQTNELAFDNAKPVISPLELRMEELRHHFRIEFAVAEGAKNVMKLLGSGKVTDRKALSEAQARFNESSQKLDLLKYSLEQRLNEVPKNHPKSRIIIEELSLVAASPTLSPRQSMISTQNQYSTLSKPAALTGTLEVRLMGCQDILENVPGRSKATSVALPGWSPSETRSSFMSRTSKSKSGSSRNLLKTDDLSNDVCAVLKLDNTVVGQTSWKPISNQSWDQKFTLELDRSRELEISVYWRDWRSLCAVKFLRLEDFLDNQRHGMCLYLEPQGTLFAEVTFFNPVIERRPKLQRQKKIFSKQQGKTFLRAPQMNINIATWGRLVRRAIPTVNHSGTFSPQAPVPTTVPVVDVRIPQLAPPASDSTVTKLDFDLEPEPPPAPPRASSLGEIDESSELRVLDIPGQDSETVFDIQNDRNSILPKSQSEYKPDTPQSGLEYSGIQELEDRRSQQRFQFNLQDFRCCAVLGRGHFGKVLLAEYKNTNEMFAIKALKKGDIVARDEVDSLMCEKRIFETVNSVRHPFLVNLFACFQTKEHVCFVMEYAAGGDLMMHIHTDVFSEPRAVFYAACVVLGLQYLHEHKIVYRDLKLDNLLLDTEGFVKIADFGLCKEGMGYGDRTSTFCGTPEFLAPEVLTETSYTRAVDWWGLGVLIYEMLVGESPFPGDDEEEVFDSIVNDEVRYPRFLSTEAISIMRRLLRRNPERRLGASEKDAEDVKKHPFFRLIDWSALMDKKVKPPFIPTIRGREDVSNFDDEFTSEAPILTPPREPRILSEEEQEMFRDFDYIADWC
Chain of Tyrosine-protein kinase FRK (Homo sapiens) (P42685 whole entry): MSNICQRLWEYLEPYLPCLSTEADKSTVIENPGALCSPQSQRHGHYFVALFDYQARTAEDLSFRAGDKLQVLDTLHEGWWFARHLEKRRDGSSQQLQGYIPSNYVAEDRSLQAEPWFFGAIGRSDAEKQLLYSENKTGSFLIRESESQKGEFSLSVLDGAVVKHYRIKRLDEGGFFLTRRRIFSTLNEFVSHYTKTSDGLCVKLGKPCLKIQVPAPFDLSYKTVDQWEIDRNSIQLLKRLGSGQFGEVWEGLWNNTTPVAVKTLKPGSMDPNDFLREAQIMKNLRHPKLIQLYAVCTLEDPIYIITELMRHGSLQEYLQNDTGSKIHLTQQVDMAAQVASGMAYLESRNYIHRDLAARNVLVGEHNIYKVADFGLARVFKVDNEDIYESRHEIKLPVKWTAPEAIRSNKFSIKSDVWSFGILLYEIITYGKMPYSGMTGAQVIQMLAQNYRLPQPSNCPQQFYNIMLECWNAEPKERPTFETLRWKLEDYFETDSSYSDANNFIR

Row | Compound | residual activity [1] [%] | residual activity [2] [%] | residual activity [3] [%] | residual activity [4] [%] | residual activity [5] | residual activity [6] [%] | residual activity [7] [%] | residual activity [8] [%] | residual activity [9] [%] | residual activity [10] [%] | residual activity [11] [%] | residual activity [12] [%] | residual activity [13] [%] | residual activity [14] [%] | residual activity [15] [%] | residual activity [16] [%] | residual activity [17] [%] | residual activity [18] [%] | residual activity [19] [%] | residual activity [20] [%]
1 | CO[C@H]1[C@@H](OC)C[C@H](C)[C@@H](OC)C2=CC(=O)C=C(NC(=O)/C(C)=C/C=C/[C@H](OC)[C@@H](OC(N)=O)/C(C)=C/[C@@H]1C)C2=O | 118 | 83 | 100 | 98 | 92% (inactive) | 71 | 119 | 102 | 102 | 110 | 102 | 105 | 85 | 81 | 107 | 95 | 111 | 96 | 114 | 93
2 | Cc1ccc(S(=O)(=O)/C=C/C#N)cc1 | 80 | 90 | 97 | 77 | 109% (inactive) | 100 | 98 | 84 | 108 | 102 | 85 | 99 | 107 | 92 | 110 | 111 | 90 | 87 | 70 | 82
3 | Nc1ccc2ncnc(NCCc3ccc(Oc4ccccc4)cc3)c2c1 | 102 | 90 | 108 | 105 | 113% (inactive) | 111 | 91 | 82 | 107 | 102 | 108 | 109 | 86 | 75 | 89 | 90 | 98 | 78 | 93 | 109
4 | COc1ccc(OC)c2c(=S)c3ccccc3[nH]c12 | 77 | 63 | 81 | 89 | 109% (inactive) | 80 | 96 | 73 | 108 | 84 | 93 | 109 | 94 | 76 | 96 | 90 | 99 | 88 | 95 | 99
5 | Oc1ccc(Nc2nc(-c3ccc(Cl)cc3)cs2)cc1 | 78 | 79 | 100 | 114 | 109% (inactive) | 103 | 94 | 100 | 106 | 93 | 100 | 99 | 113 | 111 | 115 | 69 | 110 | 107 | 104 | 118
6 | Cc1nc2cc3nc(-c4cccs4)cnc3cc2n1C | 107 | 111 | 110 | 110 | 97% (inactive) | 99 | 94 | 95 | 96 | 105 | 117 | 96 | 99 | 103 | 81 | 56 | 97 | 100 | 99 | 76
7 | CC(C)n1cnc2c(NCc3ccccc3)nc(NCCCO)nc21 | 88 | 81 | 91 | 94 | 109% (inactive) | 105 | 91 | 72 | 103 | 96 | 89 | 101 | 95 | 83 | 115 | 115 | 110 | 99 | 88 | 80
